Most compounds without a hit are left out; they make up all but 10% or so of the library.
BAZ2B inh: blocks human BAZ2B; Q9UIF8; AlphaScreen BAZ2B-H3K14Ac peptide displacement; actives 4.4% (n = 360,000); Potency, µM (series often up to 114 µM), most hits filed as inhibitors; also: nearly all actives have a fitted effect of over 60% in size
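Complex of BAZ2B and biotin-H3K14Ac (50 nM apiece) forms over 30 min at RT, then faces library compounds up to 110 uM for another 30 min; AlphaScreen beads added, 20 min dark incubation, luminescence read.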
GLS inh: blocks human kidney-isoform glutaminase activity | O94925 | GLS enzymatic activity, qHTS titration | actives 0.21% (n = 410,000) | Potency, µM (highest dose often 45.5 µM), usual class: inhibitors
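Assay buffer: 45 mM KH2PO4 pH 8.2, 0.02% Tween-20. hKGA acts on L-glutamine (1 mM solution added); product glutamate is reported by an oxidase/peroxidase Amplex Red coupling, with fluorescence taken at baseline and 30 min.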
HP1b chromo inh: inhibitors of HP1-beta chromodomain binding to methylated histone tails | AlphaScreen HP1-beta / biotin-H3K9me3 peptide binding | AID 540317 | actives 0.56% (n = 390,000) | Potency, µM (series often up to 114 µM), hits mostly inhibitors | P83916; also: nearly all actives have a fitted effect of over 70% in size
Target sequence (P83916 whole entry, looked up): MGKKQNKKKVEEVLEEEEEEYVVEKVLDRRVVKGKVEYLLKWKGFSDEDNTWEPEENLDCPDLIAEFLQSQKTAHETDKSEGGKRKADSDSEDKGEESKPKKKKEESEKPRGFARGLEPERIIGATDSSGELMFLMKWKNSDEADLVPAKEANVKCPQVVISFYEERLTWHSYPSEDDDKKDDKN
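Compound inhibition of the preformed complex between 50 nM HP1-beta and 50 nM biotinylated H3K9me3 peptide was read by AlphaScreen. Buffer was PBS pH 7.4 with 0.01% Tween-20. Incubations ran 30 min at room temperature, with 10 ug/mL donor/acceptor beads.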
G9a block: blocks human histone lysine methyltransferase G9a | actives 8.8% (n = 350,000) | Q96KQ7 | Potency, µM (titrated, usually from 102 µM), most hits filed as inhibitors | AID 504332 | G9a H3K9 monomethylation, AlphaScreen, 2 h; also: nearly all actives have a fitted effect of over 75% in size
Target sequence (Q96KQ7 913-1193 limits assumed): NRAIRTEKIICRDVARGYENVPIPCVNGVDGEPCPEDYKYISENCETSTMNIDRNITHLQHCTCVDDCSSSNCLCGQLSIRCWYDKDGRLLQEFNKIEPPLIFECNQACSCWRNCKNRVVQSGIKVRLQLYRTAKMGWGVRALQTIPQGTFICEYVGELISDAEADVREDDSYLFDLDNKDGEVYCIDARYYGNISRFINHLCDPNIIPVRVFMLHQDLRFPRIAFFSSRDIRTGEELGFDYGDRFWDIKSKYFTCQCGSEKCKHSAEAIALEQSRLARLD
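AlphaScreen detection with an anti-monomethyl H3K9 antibody quantified product after a 2 h room-temperature reaction containing 500 nM biotinylated H3K9 peptide, 20 µM SAM and 20 nM enzyme, which had been preincubated 15 min with compound.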
JMJD2A Tudor inh: inhibitors of human JMJD2A Tudor domain. O75164. actives 4.4% (n = 390,000). Potency, µM (highest dose often 114 µM), most hits filed as inhibitors. AID 504339. AlphaScreen JMJD2A-Tudor / H3K4me3 peptide binding; also: nearly all actives have a fitted effect of over 50% in size
Hits are given with their value; – = inactive; ? = inconclusive; · = no result shown; ! = not confirmed by another sample; [ ] = another dose, or the depositor's remark. Calls follow the shape of the dose curve; as a rule, active = well fitted curve in the direction sought with a large enough effect; inconclusive = small, poorly fitted or top-dose-only effect, or another doubt; inactive = no such curve, though single readings can be large; an effect the other way counts as inactive or inconclusive.

SMILES	BAZ2B inh	GLS inh	HP1b chromo inh	G9a block	JMJD2A Tudor inh
N#Cc1c(C(F)(F)F)cc(-c2cccs2)nc1SCC(=O)Nc1ccccc1F	–	–	–	?	–
CCOC(=O)CSc1nc(-c2ccc(F)cc2)cc(C(F)(F)F)c1C#N	–	–	–	–	–
CC1(C)O[C@H]2OC([C@H](O)CON3C(=O)c4ccccc4C3=O)[C@H](O)[C@H]2O1 (stereo not given in full)	–	–	–	44.7µM	–
OCCN(Cc1ccccc1)C(=S)Nc1ccc(F)cc1	–	–	–	–	–
CCOC(=O)c1cc2c(=O)n3ccccc3nc2n(Cc2ccco2)c1=NC(=O)c1c(F)cccc1Cl	–	–	–	–	–
COc1ccc(/C=C/C(=O)Nc2ccc3nc4c(c(Nc5ccc(OC)c(OC)c5)c3c2)CCCC4)cc1	8.91µM	–	?	8.91µM	22.4µM
Cc1[nH]n(-c2ccccc2)c(=O)c1/C=N/NC(=O)c1cccc(F)c1	79µM	–	–	25µM	79µM
CCN(C(=O)CN(C)S(=O)(=O)c1ccc2c(c1)c(=O)n(C)c(=O)n2C)c1ccc(OC)cc1	–	–	–	–	–
CCCCN(C)CC(O)Cn1cc(/C=C/C(=O)c2ccc(OC)c(OC)c2)c2ccccc21 (stereo not given)	?	–	–	–	?
O=C1C(NS(=O)(=O)c2ccccc2)=C(N2CCN(c3ccc(F)cc3)CC2)C(=O)c2ccccc21	4µM	–	10µM	5.6µM	?
COc1ccc(N2CCN(c3ncnc4scc(-c5ccc(C)cc5)c34)CC2)cc1	11µM	–	?	25µM	25µM
Cc1ccnc2nc(C(=O)Nc3nnc(-c4ccc(Cl)cc4)o3)nn12	?	–	–	?	18µM
COc1cc2c(cc1OC)CN(Cc1nc3ccsc3c(=O)[nH]1)CC2	39.8µM	–	–	?	?
Cc1csc(N=Cc2ccc([N+](=O)[O-])o2)n1	·	–	·	·	·
O=C1N(Cc2cccnc2)C[C@@H]2C[C@@H](c3cccc(Oc4ccccc4)c3)N3CCC[C@@]123	?	–	–	12.6µM	–
NS(=O)(=O)c1ccc2c(c1)C1C=CCC1C(C1CC=CCC1)N2 (stereo not given)	50µM	–	–	?	?
Cc1nc2cccnc2n1-c1cccc(C(=O)NCc2ccc(OC(C)C)cc2)c1	–	–	–	–	–
COc1ccc(CN2CCCC(C(=O)N3CCCC3)C2)c(OC)c1OC (stereo not given)	·	–	·	·	·
O=C(Nc1ccccc1N1CCCC1)c1ccc([N+](=O)[O-])o1	32µM	–	–	–[12.7 µM]	?
COc1ccc([C@@H]2CC(=O)[C@@H]3CN(S(=O)(=O)c4ccc(C)cc4)[C@H](c4ccccc4)C[C@@H]3N2S(=O)(=O)c2ccccc2)cc1	·	–	·	·	·
O=C(NC1(Cc2ccccc2)CCN(CCCc2ccccc2)C1=O)c1ccccc1 (stereo not given)	–	–	–	–[2.33 µM]	–
Cc1cc2cc(C(c3nnnn3Cc3ccccc3)N3CCc4ccccc43)c(=O)[nH]c2cc1C (stereo not given)	?	–	–	?	?
NC(N)=NC(=O)Cc1c(Cl)cccc1Cl	–	–	–	12.6µM!	–
Cc1ccc2nc(-c3ccccn3)c(Nc3ccccc3C)n2c1	20µM	–	–	?	45µM!
CCOC(=O)CNC(=O)CSc1nnc(-c2ccco2)n1Cc1ccco1	–	–	–	28µM	28µM
SMILES	BAZ2B inh	GLS inh	HP1b chromo inh	G9a block	JMJD2A Tudor inh
CCCNC(=O)Cn1c(SCc2ccccc2C)nc2ccncc21	·	·	–	·	–
O=C(CCc1ccccc1)Nc1ncnc2c1C(c1ccccc1)c1c(ccc3ccccc13)O2 (stereo not given)	·	·	·	·	–
COc1ccccc1NC(=S)N/N=C1\CC(C)(C)Oc2ccc(O)cc21	–	–	–	?	–
Cc1c(N2C(=O)/C(=C\c3ccc(N(C)C)cc3)N(C)C2=S)c(=O)n(-c2ccccc2)n1C	44.7µM	–	?	39.8µM	?
CCOC(=O)c1cc(S(=O)(=O)NCc2ccc(C)cc2)[nH]n1	50.1µM	–	–	5.62µM	–
CC(C)NC(=O)C(=O)NCCc1ccc(Cl)cc1	–	–	–	1.12µM	–
Cc1cc2oc(=O)cc(-c3ccccc3)c2c(C)c1-c1ccc(C#N)cc1	·	–	–	–	–
Cc1cc(C(=O)N/N=C/c2ccc([N+](=O)[O-])cc2)c2ccccc2n1	–	–	–	–	–
CCCCOc1ccc(C2C(=O)N(C3CCCCC3)CC(=O)N2C2CCCCC2)cc1 (stereo not given)	–	–	–	–	–
CC(C)CC1C(=O)N(Cc2cn(Cc3ccco3)nn2)CCS(=O)(=O)N1Cc1ccc(-c2ccccc2)cc1 (stereo not given)	·	–	·	·	·
CCN(CC)CCNC(=O)c1ccc2c(=O)n(C3CCCC3)c(=S)[nH]c2c1	?	–	–	20µM	–
Nc1ncc(S(=O)(=O)NCc2cccc(Cl)c2)cn1	–	–	–	–	–
O=C(CC1C(=O)NCCN1Cc1ccccc1C(F)(F)F)NC1CCCC1 (stereo not given)	–	–	–	45µM	–
COc1ccc(Cl)cc1NC(=O)N1CCC(CN2CCc3ccccc3C2)CC1	–	–	–	–	–
COc1ccc(NC(=O)Cn2ccn(-c3ccc(F)c(F)c3)c(=O)c2=O)cc1Cl	–	–	–	–	–
O=S(=O)(c1ccc(NC(=S)Nc2ccccc2)cc1)N1CCOCC1	–	–	–	79µM	–
CCC(C)(NC(=O)c1ccc2c(c1)OCO2)C(=O)NC1CCCCC1 (stereo not given)	–	–	–	–	–
CCOc1ccc(/C(O)=C2/C(=O)C(=O)N(c3nc(C)c(C)s3)C2c2ccco2)cc1 (stereo not given)	–	–	–	45µM	?
COc1cc(NC(=O)CN2C(=O)c3ccccc3Sc3ccc(C(=O)N4CCCC4)cc32)cc(OC)c1	–	–	–	?	–
CCn1c(SCC(=O)Nc2nncs2)nnc1C(C)NC(=O)c1ccccc1Br (stereo not given)	–	–	–	–	–
COC(=O)[C@]12CCCCC=C1N(Cc1ccc(Cl)cc1Cl)C(=O)[C@H](CC(=O)N1CCOCC1)C2	·	–	·	·	·
CCOC(=O)c1c(S(=O)(=O)NCC(=O)Nc2ccc(C)c(N(C)C)c2)c(C)n(C)c1C	?	–	–	–	?
O=C(/C=C/c1ccco1)Nc1scc(-c2ccccc2)c1C(=O)O	–	–	?	50.1µM	–
Cc1cc(Cl)ccc1NC(=O)CSc1n[nH]c(N)n1	–	–	–	?	–
COc1ccc(C(=O)NNC(=O)CSc2nc(C(C)C)nc3ccccc23)cc1	–	–	–	–	–
O=C(NN1C(=O)c2ccccc2C1=O)C1C2CCCCC21 (stereo not given)	–	–	–	2.8µM	–
COCCNC(=O)C(OC(=O)c1cc2oc(C)cc2n1C)C(C)C (stereo not given)	79µM	–	–	?	–
CC(=O)N/C(=C\c1ccccc1)C(=O)OCc1ccccc1	–	–	–	·	–
O=C(CSc1n[nH]c(-c2ccco2)n1)Nc1ccc(Br)cc1	–	–	–	–	45µM

Screening data from PubChem.
